# Results from PubChem BioAssay (EPA / NIEHS).
# Activity calls are given as the source filed them. How the source made its calls: active means hit-call score of the fitted dose curve at least 0.9, where 1 is the maximum; inactive means score below 0.9.
# Read-out: 3-Hydroxy-3-Methylglutaryl-CoA Synthase 2 (HMGCS2), HMGCS2 (gene 3158)
# Experiment: LTEA_HepaRG_HMGCS2: Life Technologies and Expression Analysis (LTEA) Assay for 3-Hydroxy-3-Methylglutaryl-CoA Synthase 2 (HMGCS2) using HepaRG (AID 2283504)
# Settings: mRNA level, 48 h; actives raise or lower the signal
# Protocol: LTEA_HepaRG is a cell based, multiplexed-readout assay that uses HepaRG, a human liver cell line, with measurements taken at 48 hours after chemical dosing on a 96-well plate.LTEA_HepaRG_HMGCS2 is one of 102 assay component(s) measured in the LTEA HepaRG cell culture assay. It is a marker of Steatosis.Data from the assay component LTEA_HepaRG_HMGCS2 was analyzed into 1 endpoint. This assay endpoint, LTEA_HepaRG_HMGCS2, was analyzed with bidirectional fitting relative to DMSO as the negative control and baseline of activity. Using a type of inducible reporter, measures of mRNA induction for gain or loss-of-signal activity can be used to understand regulation of transcription factor activity. To generalize the intended target to other relatable targets, this assay endpoint is annotated to the lyase intended target family, where the subfamily is HMG-CoA synthase.
# A total of 1060 chemcials from the ToxCast library were tested in eight-point concentration-response experiments. Cell culture and cytotoxicity assays were conducted at Thermo Fisher Scientific's Custom Services facility (Madison, WI). A single lot of human HepaRG cells (Thermo Fisher Scientific, Frederick, MD) was used for the cell culture experiments. 96-well format collagen type I coated plates of human HepaRG cells were prepared using established methods. Briefly, cryopreserved HepaRG cells were thawed, plated at a density of approximately 100,000 cells/well in HepaRG Thaw, Plate, and General Purpose media (HPRG770, Thermo Fisher Scientific), and incubated for 48 hours. 0.5% DMSO was selected as vehicle control to balance the requisite need of DMSO in HepaRG cultures to maintain differentiation (for example, baseline metabolism, proportions of hepatocytes vs. cholangiocytes), while enabling further hepatic receptor pathway activation (for example, PXR and CAR) in response to chemical exposure. 48 hours after plating, the culture medium was replaced with HepaRG Serum-Free Incudtion Media. Cells were exposed to each test chemical in duplicate and maintained in CO2 incubators for another 48 hours. Chemical plates were thawed to room temperature and 200x concentrations of treatment groups were prepared. 8-point conentration-reponse curves were made with the highest exposure at 100 uM, followed by half-log dilutions, all in 0.5% DMSO. Each test plate contained variouse controls, induction positive controls (1mM phenobarbital), cytotoxicity positive controls ([…] aflatoxin B1), vehicle controls (0.5% DMSO), and total lysis controls (0.5% DMSO). Cell morphology images were taken using an Essen IncuCyte FLR automated microscope, with six 96-well plates imaged in about 24 minutes. Images were captured and exported and JPEG files. Spent culture media was transfered to black-well plates for the LDH assay, and remaining media was sorted at -80 C for later use. Cells were treated with RLT buffer and frozen until shipped for gene expression analysis. Total RNA was isolated from the cell suspension in 75 uL of Buffer RLT (Qiagen, Germantown, MD 20874) by Quintiles/Expression Analysis (Durham, NC) using a custom isolation procedure. Total RNA from each plate well was transferred to a preamplification plate. Fluidigm's 96.96 Dynamic ArrayTM (Fluidigm, Amsterdam, the Netherlands) technology was used for gene expression analyses by quantitative reverse transcription polymerase chain reaction (qRT-PCR, performed by Quintiles/Expression Analysis, Durham, NC)89. Standard TaqManTM Assays (Applied Biosystems/ThermoFisher Scientific, Foster City, CA) were used to assess the expression of 93 genes selected based on their selectivity and sensitivity to important hepatic receptors known to be modulated by environmental chemicals; importance in human hepatocyte functionality; and hepatotoxicity. […]
Compound,AC50,outcome
O=C(CCCN1CCC(O)(c2ccc(Cl)cc2)CC1)c1ccc(F)cc1,84.4 µM (active),
CCC(C)c1ccccc1O (stereo unspecified),,inactive
O=C1NS(=O)(=O)c2ccccc21,,inactive
Cc1[nH]nc2c1N=C(c1ccccc1Cl)c1cc([N+](=O)[O-])ccc1N2,28.8 µM (active),
CCCCCCCCCCCCOS(=O)(=O)O,86.6 µM (active),
CC(=O)Nc1ccc(O)cc1,,inactive
OCC(CO)(CBr)CBr,,inactive
CN(C)CCOC(c1ccccc1)c1ccccc1,,inactive
CS(=O)(=O)c1ccc([C@@H](CC2CCCC2)C(=O)Nc2cnccn2)cc1Cl,74.3 µM (active),
CCCCC=O,,inactive
CCCCc1oc2ccccc2c1C(=O)c1cc(I)c(OCCN(CC)CC)c(I)c1,61.6 µM (active),
CCCCCCCCCCCCCCC,,inactive
CCCCC(CC)C(=O)O (stereo unspecified),,inactive
CN(Cc1cnc2nc(N)nc(N)c2n1)c1ccc(C(=O)N[C@@H](CCC(=O)O)C(=O)O)cc1,,inactive
O=C(c1ccccc1)c1ccccc1,,inactive
N=C(N)c1ccc(OCCCCCOc2ccc(C(=N)N)cc2)cc1,7.77 µM (active),
